# Screening results (PubChem BioAssay)
# The sample as a whole holds a higher share of hits than the screen did.
# Artemis endo inh – Artemis endonuclease inhibitors, primary screen, biochemical, fluorescence intensity, FAM/BHQ-1 hairpin substrate. 30,000 tested, 0.78% active. Protein artemis (Homo sapiens), Q96SD1. inhibition, % at 10 µM. recombinant Artemis, quenched FAM hairpin cleavage fluorescence;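 active = at 10 µM dose, at least 30% inhibition, measured as corrected fluorescence normalized to stimulator and neutral control wells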
# Target sequence (Q96SD1 whole entry, looked up): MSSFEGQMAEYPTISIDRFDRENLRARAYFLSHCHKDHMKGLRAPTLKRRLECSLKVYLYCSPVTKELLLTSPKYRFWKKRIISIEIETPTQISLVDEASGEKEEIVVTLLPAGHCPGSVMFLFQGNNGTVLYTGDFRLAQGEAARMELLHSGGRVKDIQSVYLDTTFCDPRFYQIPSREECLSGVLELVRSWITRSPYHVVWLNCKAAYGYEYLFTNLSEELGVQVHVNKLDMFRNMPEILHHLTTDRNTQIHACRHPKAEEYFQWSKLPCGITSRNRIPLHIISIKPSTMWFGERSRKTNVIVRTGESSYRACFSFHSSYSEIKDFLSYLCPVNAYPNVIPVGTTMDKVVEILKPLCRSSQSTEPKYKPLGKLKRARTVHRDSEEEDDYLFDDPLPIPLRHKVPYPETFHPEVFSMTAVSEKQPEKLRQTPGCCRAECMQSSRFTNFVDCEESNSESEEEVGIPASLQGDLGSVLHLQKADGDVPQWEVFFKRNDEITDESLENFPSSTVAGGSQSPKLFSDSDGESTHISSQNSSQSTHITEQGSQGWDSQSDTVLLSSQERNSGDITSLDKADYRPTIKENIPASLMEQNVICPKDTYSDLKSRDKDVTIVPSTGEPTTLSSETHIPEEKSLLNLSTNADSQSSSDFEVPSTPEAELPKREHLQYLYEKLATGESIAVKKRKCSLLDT
# An asterisk follows results filed as active.
SMILES,Artemis endo inh
COc1cccc(N=Nc2c(N)[nH]n3c(=O)cc(-c4ccccc4)nc23)c1,36*
CN1CC2=Cc3ccccc3OC23Oc2ccccc2C=C3C1,8
O=C(Nc1ccc2c(c1)OCO2)C1Cc2ccccc2CN1S(=O)(=O)c1cccs1 (stereo unspecified),9
COc1cc2c(cc1OC)-c1nnc(-c3ccco3)n1C1(CCCC1)C2,-1
Cc1ccc(NC(NC(=O)c2cccs2)C(Cl)(Cl)Cl)cc1 (stereo unspecified),7
Cc1ccc(C2NC(=O)Cc3ccccc32)cc1 (stereo unspecified),0
Nc1ccc2c(c1)C(=O)C(=O)c1ccccc1-2,71*
O=c1cc(CSc2nnnn2-c2ccccc2)[nH]c2[nH]n(-c3ccccc3)c(=O)c12,-2
CCOc1ccc(-c2nnc(-c3snc(-c4ccc(F)cc4)c3N=CN(C)C)o2)cc1,0
CCNC(=O)NC(=O)CSc1nc2ccccc2n1CCOC,-3
c1ccc2c(N3CCCCCC3)nc(-c3ccncc3)nc2c1,2
Cc1nn(-c2ccc(F)cc2)c2sc(C(=O)N3CCCCCC3)cc12,6
Oc1ccc2ccccc2c1C=NC12CN3CCN(CN(C3)C1)C2,41*
N#Cc1nc(-c2ccc(OCc3ccccc3)cc2)oc1NCc1ccco1,-5
CCCC(c1nnnn1C1CCCC1)N1CCN(c2ccccc2F)CC1 (stereo unspecified),2
Cn1cccc1/C=N/n1c(-c2ccccc2)n[nH]c1=S,-1
Cc1cc(NS(=O)(=O)c2ccc(NC(=O)CCc3ccccc3)cc2)no1,2
CS(=O)(=O)N(CC(=O)N1CCc2ccccc2C1)c1ccc2c(c1)OCO2,-14
CCOc1ccc(NC2=NC(C(=O)NCc3ccccc3)CC(=O)N2)cc1 (stereo unspecified),-5
COc1ccc(Br)cc1/C=N/NC(=O)c1nc(-c2ccccc2)n2c1CCCCC2,30*
Cc1cccc(C)c1NC(=O)CN1C(=O)S/C(=C\c2cccn2-c2cccc(C(=O)O)c2)C1=O,22
Cc1ccc(-c2noc(CCC(=O)NCCN3CCc4ccccc4C3)n2)cc1,10
CCCOc1ccc(Br)cc1/C=N/O,0
Cc1cc(NC(c2ccc(Cl)cc2)c2ccc3cccnc3c2O)no1 (stereo unspecified),10
CCC(=O)N1c2ccc(C)cc2C2=NNC(=S)NC21O (stereo unspecified),-4
SMILES,Artemis endo inh
COc1ccc(C(=O)NCCNC(=O)c2cc(OCC(F)(F)F)ccc2OCC(F)(F)F)cc1,-15
CCCCCCn1c(N2CCN(c3cccc(Cl)c3)CC2)nc2c1c(=O)[nH]c(=O)n2C,35*
CCn1c(SCC(=O)c2ccc(O)c(O)c2)nnc1-c1ccccc1OC,30*
C/C(CC(=O)Nc1ccccn1)=N\NC(=O)C(=O)Nc1cccc(C)c1,1
Cc1nc(=S)n(-c2ccccc2)[nH]1,-5
CCOc1ccccc1N1Cc2ccccc2C1,20
COC(=O)CSc1nnc(CNS(=O)(=O)c2ccc(Cl)cc2)n1C,0
O=[N+]([O-])c1cc(/C=N/N2CCN(C3c4ccccc4-c4ccccc43)CC2)ccc1Cl,0
CCCC(=O)NC(Nc1cccc(C(F)(F)F)c1)C(Cl)(Cl)Cl (stereo unspecified),8
CC(C)CCNC(=O)C(c1cccnc1)N(Cc1ccccc1)C(=O)Cn1nnc2ccccc21 (stereo unspecified),1
O=C(Nc1ccccc1C(=O)OCC(=O)N1CCc2ccccc2C1)c1ccco1,8
Cc1cc(C(=O)N/N=C/c2cc(Br)ccc2OC(=O)c2ccccc2)n[nH]1,10
O=C(NCc1ccco1)c1cc(-c2ccccc2)nc2ccccc12,-2
CCOC(=O)c1c(C)nc2sc3c(c2c1-c1ccc(OC)cc1)NC(c1ccc(OC)cc1)NC3=O (stereo unspecified),5
Cc1nc(C)c(C(=O)Nc2ccccc2)s1,-4
Cc1[nH]n(-c2cccc(Cl)c2)c(=O)c1C=NC12CN3CN(CN(C3)C1)C2,9
O=C(N/N=C\c1ccc(-c2ccccc2[N+](=O)[O-])o1)C1COc2cc3ccccc3cc2O1 (stereo unspecified),36*
CCN(CC)C(=O)C1=C(C)Nc2nnnn2C1c1cccnc1 (stereo unspecified),12
CCn1c(SCC(=O)c2ccc(O)c(O)c2)nnc1-c1ccccc1,13
CCOc1ccc(N2C(=O)CC(N3CCN(c4ccc(C(=O)c5ccncc5)cc4)CC3)C2=O)cc1 (stereo unspecified),0
Cc1ccc(N(CC(=O)N/N=C/c2cccs2)S(C)(=O)=O)cc1Cl,-5
O=C(Cn1cnc2c(cnn2-c2ccc(F)cc2)c1=O)NCC1CCCO1 (stereo unspecified),33*
O=C(Oc1ccc([N+](=O)[O-])cc1)c1cc(-c2ccccc2)nc2ccccc12,-1
O=[N+]([O-])c1ccc(/C=N/Nc2nc(-c3ccccc3)c3cc(Br)ccc3n2)o1,58*
Cc1ccc(C(=O)CSc2nnc(CNc3nc(-c4ccccc4)cs3)n2C)cc1,20
SMILES,Artemis endo inh
CC1Cc2ccccc2N1C(=O)CSc1nnc(Cc2ccccc2)n1CCc1ccccc1 (stereo unspecified),14
COc1ccc(C2C(C(=O)c3ccc(C)o3)=C(O)C(=O)N2c2cc(C)on2)cc1OC (stereo unspecified),2
Nc1ccc(-c2ccc(N)cc2C(F)(F)F)c(C(F)(F)F)c1,1
O=C(Cc1c(C(=O)O)[nH]c2ccc(Cl)cc12)Nc1ccc2c(c1)OCCO2,13
CCOC(=O)C1=C(O)/C(=C/c2ccc(-c3ccccc3C(=O)O)o2)SC1=Nc1ccc(OC)cc1,30*
O=C(NC(=S)Nc1ccc2[nH]ncc2c1)c1ccccc1,-2
COc1cccc(-c2cc(C(F)(F)F)n3ncc(C(=O)O)c3n2)c1,-2
Cc1ccc(-c2n[nH]c(=S)n2/N=C/C=C\c2ccccc2[N+](=O)[O-])cc1,27
CCSC1=N/C(=C\c2ccc(-c3ccccc3[N+](=O)[O-])o2)C(=O)S1,34*
Cc1nn(Cc2ccccc2)c(=O)n1N(C)c1ncc(C(F)(F)F)cc1Cl,0
CCCCOc1ccc(CNC(=S)N/N=C/c2ccc(OC)c(OC)c2)cc1,3
COc1cccc(Oc2cncnc2-c2ccc(OC)cc2O)c1,11
CCN1C(=O)/C(=C2/C=Cc3ccccc3N2C)OC1=S,5
CNc1nc(Cl)nc(NC(C)(C)C)n1,0
CCCCOC(=O)Nc1ccc(C)c(Cl)c1,2
C/C(=N\Nc1nccnc1Cl)c1ccc([N+](=O)[O-])cc1,-4
COc1ccc(C(=O)c2c[nH]c3ccccc23)cc1,10
Cc1cccc(C(=O)N2CCN(c3ccc([N+](=O)[O-])c(N4CCOCC4)c3)CC2)c1,2
CSc1nc(NC(C)=O)nc(C)c1Cl,4
Brc1ccccc1C1=Nn2c(nnc2-c2ccccc2)SC1,6
Cc1ccc(Nc2nc(N)nc(CSc3nnc(-c4ccncc4)o3)n2)cc1,27
c1ccc(-c2nc(NCc3ccco3)c3ccccc3n2)nc1,64*
O=C(c1ccccc1)c1nn(-c2ccc(Cl)cc2)c(=O)cc1C(F)(F)F,1
Nc1ccc2nc(-c3ccccn3)[nH]c2c1,45*
CCn1c(=O)c(C(=O)Nc2nc3ccccc3[nH]2)c(O)c2ccccc21,50*
SMILES,Artemis endo inh
CC1Cc2ccccc2N1C(=O)CSc1nc2c(c(=O)n(C)c(=O)n2C)n1Cc1ccc(F)cc1 (stereo unspecified),12
c1ccc(N2CCN(c3nc(NCc4ccco4)c4ccccc4n3)CC2)cc1,25
CC1CCc2nc(NC(=O)CN3CCN(c4ccccc4)CC3)sc2C1 (stereo unspecified),5
CCn1c(SCC(=O)c2ccc(F)cc2)nnc1-c1ccoc1C,6
c1ccc(-c2ccc(C3=Nn4c(Cn5nnc6ccccc65)nnc4SC3)cc2)cc1,33*
Clc1ccc(-c2nnc3sc(-c4ccc(Br)o4)nn23)cc1,-64
O=C(c1ccccc1F)N(Cc1ccc2c(c1)OCO2)Cc1cc2cc3c(cc2n2nnnc12)OCO3,16
Cc1ccc2c(c1)c(=O)c1c3n2CCN(C(=O)CCl)C3CC1 (stereo unspecified),34*
O=C(NCC1CCCO1)c1cc(-c2ccco2)nc2ccccc12 (stereo unspecified),0
